Our source for the activation and Potency values is PubChem BioAssay (NCATS).

Inconclusive results are not listed. Values without a mark were called inactive. Calls of active or inactive are those of the source. The call rests on the fitted dose curve; in most records, active means well fitted curve in the direction sought with a large enough effect; inconclusive means small, poorly fitted or top-dose-only effect, or another doubt; inactive means no such curve, though single readings can be large; an effect the other way counts as inactive or inconclusive.

The target of experiment [1] is Cellular tumor antigen p53 (Homo sapiens) (UniProt P04637). Kind of experiment: Primary qHTS for small molecule compounds that upregulate eGFP-tagged delta133p53alpha (in N-terminal) cells. (AID 2060322). Further: nearly all actives have a fitted effect of over 75% in size. Further: potency means the concentration at half of the fitted maximal effect.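 On activation: series mostly up to about 56 µM; 0% = DMSO vehicle and 100% = reference activator.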 The conditions noted are these: NCI-H358 eGFP-delta133p53alpha fluorescence, 24 h; activation: active compounds read high. The procedure, abridged:
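NCI-H358 cells pre-induced 24 h with 10 ng/ml doxycycline to express N-terminal eGFP-delta133p53alpha, then dosed 24 h at 37C without doxycycline; fixed, Hoechst-stained, GFP intensity by laser scanning cytometry, normalized to DMSO (0%) and 57.5 uM 5-azacytidine (100%).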
(Quantitative high-throughput screening tests each substance at several concentrations.)

For experiment [2], the target named is Aldehyde dehydrogenase, mitochondrial (Homo sapiens) (UniProt P05091). Kind of experiment: qHTS for Inhibitors of the Aldehyde Dehydrogenase Family (ALDH2) Primary screen (AID 2061308).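 Further: plate controls were vehicle for no effect and reference inhibitor for full effect; nearly all actives have a fitted effect of over 55% in size.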
Experiment [3] concerns the target Retinaldehyde dehydrogenase 3 (Homo sapiens) (UniProt P47895). Nature of the experiment: qHTS for Inhibitors of the Aldehyde Dehydrogenase Family (ALDH1A3) Primary screen (AID 2061315).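 Further: plate controls were DMSO vehicle for no effect and reference inhibitor for full effect.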

Cellular tumor antigen p53 (Homo sapiens), sequence (P04637 whole entry, looked up): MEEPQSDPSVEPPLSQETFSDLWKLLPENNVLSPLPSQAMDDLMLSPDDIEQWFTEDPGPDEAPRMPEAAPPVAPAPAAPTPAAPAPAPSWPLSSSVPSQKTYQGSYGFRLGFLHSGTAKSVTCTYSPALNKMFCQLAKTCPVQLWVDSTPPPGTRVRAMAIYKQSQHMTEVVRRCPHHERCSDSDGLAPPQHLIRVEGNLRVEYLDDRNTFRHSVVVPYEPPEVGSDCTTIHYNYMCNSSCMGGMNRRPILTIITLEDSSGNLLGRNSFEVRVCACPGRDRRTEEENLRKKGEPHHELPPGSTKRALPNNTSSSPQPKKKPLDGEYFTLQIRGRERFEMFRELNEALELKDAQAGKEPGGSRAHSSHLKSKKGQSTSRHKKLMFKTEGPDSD

Regarding `CC1(C)CCCC2(C)C1C(=O)C=C(C(=O)O)C2(O)C(=O)O` (stereo unspecified), the activation in experiment [1] was 41.2%. Further, the Potency result in experiment [2] and in experiment [3] was “inactive” in each case.

Take `CC1(C)OC[C@H](NC(=O)Nc2ccc(Br)cc2Br)[C@H](c2ccccc2)O1`: the Potency in experiment [1] is 19 µM (active). The Potency result in experiment [2] and in experiment [3] was “inactive” in each case.

In the case of `CCOc1ccc(-c2cc(NC(=O)c3c(F)cccc3F)c(C(=O)O)s2)cc1`, the activation in experiment [1] is 15.7%. Moreover, the Potency result in experiment [2] and in experiment [3] was “inactive” throughout.

As for `CC(C)=CCC/C(C)=C/Cc1ccc(O)c(C2OC(=O)c3cc(C(=O)O)cc(O)c32)c1O` (stereo unspecified), the activation in experiment [1] was -1.53%. Also, the Potency entry in experiment [2] and in experiment [3] was “inactive” in each case.

Regarding `CC12CCC(OC3OC(CO)C(O)C(OC4OC(CO)C(O)C(O)C4O)C3O)CC1CCC1C2CCC2(C)/C(=C3/COC(=O)C3)CCC12O` (stereo unspecified), the activation in experiment [1] is -3.82%. For the same compound, the Potency result in experiment [2] and in experiment [3] was “inactive” in each case.

In the case of `CC(=O)OC1C(O)CC2(C)C(CCC3(C)C2CC=C2C4C5(CCC(CO[C@@H]6O[C@H](CO)[C@@H](O)[C@H](O)[C@H]6O)(OC5=O)C4(C)O)C(O)CC23C)C1(C)C` (stereo partly specified), in experiment [1], the activation was -11.5%. In addition, the Potency result in experiment [2] and in experiment [3] was “inactive” throughout.

Consider `CCc1c(-c2ccccc2)c(-c2ccccc2)nn1-c1ccccc1-c1cccc(OCC(=O)O)c1`, for which the activation in experiment [1] is 13%. The Potency result in experiment [2] and in experiment [3] was “inactive” each time.

Turning to `Nc1c(NC/C=C\COc2cc(CN3CCCCC3)ccn2)c(=O)c1=O`, the activation in experiment [1] was -10.3%. Besides, the Potency entry in experiment [2] and in experiment [3] was “inactive” in each case.

With `COc1ccc(/C=C/C(=O)O[C@@H]2[C@@H](OC(C)=O)[C@@H](OC(C)=O)[C@H](O[C@H]3[C@@H]4C=CO[C@@H](O[C@@H]5O[C@H](CO)[C@@H](O)[C@H](O)[C@H]5O)[C@@H]4[C@@]4(CO)O[C@@H]34)O[C@H]2C)cc1`, the activation in experiment [1] is 5.34%. Also, the Potency entry in experiment [2] and in experiment [3] was “inactive” throughout.

With `COC(=O)[C@H](Cc1cccc(C(=N)N)c1)[C@@H](C)NC(=O)c1ccc(-c2cc[n+]([O-])cc2)cc1`, in experiment [1], the activation is 8.93%. Moreover, the Potency entry in experiment [2] and in experiment [3] was “inactive” in each case.

For `C/C=C/C=C/C1=C2C(=O)C3(C)C4C(C(=O)CC(O)/C=C/C)=C(O1)C1(C)C2C2(C)OC1(O)C4(C)OC23O` (stereo unspecified), in experiment [1], the activation is -2.68%. Besides, the Potency result in experiment [2] and in experiment [3] was “inactive” each time.

Take `CCC(C)C1NC(=O)C(Cc2ccccc2)NC(=O)C(CCCCCC(=O)C(O)CO)NC(=O)C2CCCCN2C1=O` (stereo unspecified): in experiment [1], the activation was -9.92%. In addition, the Potency entry in experiment [2] and in experiment [3] was “inactive” in each case.

`CC(C)(C)c1nnc(NS(=O)(=O)c2ccccc2)s1`: in experiment [1], the activation is 11.7%. The Potency entry in experiment [2] and in experiment [3] was “inactive” throughout.

Regarding `C/C(=C\CCC1(C)C2CC3C(C2)C31C)C(=O)O` (stereo unspecified), the activation in experiment [1] was 5.36%. The Potency result in experiment [2] and in experiment [3] was “inactive” in each case.

For `CC1=C(COC2OC(CO)C(O)C(O)C2O)C(C(CO)C(=O)O)CC1` (stereo unspecified), in experiment [1], the activation is -6.87%. Further, the Potency entry in experiment [2] and in experiment [3] was “inactive” throughout.

`CC(C)CC(c1c(O)c(C=O)c(O)c(C=O)c1O)C1CCC(C)(O)C2CC(C(C)(C)O)CCC12C` (stereo unspecified): the activation in experiment [1] is 22.3%. Also, the Potency entry in experiment [2] and in experiment [3] was “inactive” in each case.

`O=C(OC[C@H]1O[C@H](O[C@]2(CO)O[C@H](CO)[C@@H](O)[C@@H]2O)[C@H](O)[C@@H](O)[C@@H]1O)c1ccc(O)cc1`: the activation in experiment [1] is -2.68%. In addition, the Potency entry in experiment [2] and in experiment [3] was “inactive” in each case.

Regarding `C[C@@H]1O[C@@H](O[C@H]2[C@H](O[C@H]3[C@H](O[C@H]4CC[C@@]5(C=O)C(CC[C@]6(C)C5CC=C5C7CC(C)(C)C[C@@H](O)[C@]7(C)CC[C@]56C)C4(C)C)O[C@H](C(=O)O)[C@@H](O)[C@@H]3O)OC[C@@H](O)[C@@H]2O)[C@H](O)[C@H](O)[C@H]1O` (stereo partly specified), in experiment [1], the activation is -8.93%. Moreover, the Potency entry in experiment [2] and in experiment [3] was “inactive” throughout.

With `C[C@]1(CO)CCC[C@]2(C)C3=C(CCC12)COC3` (stereo partly specified), in experiment [1], the activation is -8.04%. The Potency result in experiment [2] and in experiment [3] was “inactive” each time.

`O=C(O)C(O[C@@H]1O[C@H](CO[C@@H]2O[C@H](CO)[C@@H](O)[C@H](O)[C@H]2O)[C@@H](O)[C@H](O)[C@H]1O)c1ccccc1` (stereo partly specified): the activation in experiment [1] was -16%. Further, the Potency entry in experiment [2] and in experiment [3] was “inactive” in each case.

Regarding `Cc1nc2ccc(Oc3ccc(F)cc3)cc2c(=O)n1C[C@H]1CCCN(C(C)C)C1`, the activation in experiment [1] is -12.4%. Further, the Potency result in experiment [2] and in experiment [3] was “inactive” each time.

In the case of `CC1=CC(=O)C(=C(C)C)CC2C1CCC2(C)O` (stereo unspecified), the activation in experiment [1] was -7.14%. Also, the Potency result in experiment [2] and in experiment [3] was “inactive” in each case.

Turning to `Cc1onc(-c2c(F)cccc2Cl)c1C(=O)N[C@@H]1C(=O)N2[C@@H]1SC(C)(C)[C@@H]2C(=O)O`, in experiment [1], the activation is -1.67%. The Potency entry in experiment [2] and in experiment [3] was “inactive” in each case.

As to `CCC/C=C/C=C/C1CC(O)C2(O)C(=O)OCC12` (stereo unspecified), the activation in experiment [1] was 6.11%. For the same compound, the Potency result in experiment [2] and in experiment [3] was “inactive” in each case.

For `CC1(C)CCC2(C(=O)OC3OC(COC4OC(CO)C(O)C(O)C4O)C(O)C(O)C3O)CCC3(C)C(=CCC4C5(C)CCC(O)C(C)(C(=O)O)C5CCC43C)C2C1O` (stereo unspecified), the activation in experiment [1] is 5.34%. Besides, the Potency result in experiment [2] and in experiment [3] was “inactive” each time.

On to `C/C(CO)=C1/CCC23COC(C2)C(O)(C(=O)O)CCC13` (stereo unspecified), for which the activation in experiment [1] is 0%. Further, the Potency entry in experiment [2] and in experiment [3] was “inactive” in each case.

As for `O=c1c2ccccc2nc2n1CCC2O` (stereo unspecified), in experiment [1], the activation was -3.82%. The Potency entry in experiment [2] and in experiment [3] was “inactive” each time.
